# PubChem BioAssay
# Active and inactive are the calls of the source.
# Assays:
# [1] = system: Human papillomavirus type 1a protein E7 (residues 44-93); assay: HPV1a E7 fragment binders on microarrays, primary screen, biochemical, small-molecule microarray, residues 44-93, 635 nm fluorescence (AID 1108); details: small-molecule microarray binding, fluorescence 635 nm; higher = more signal;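 also: E7 fragment applied at 1 µg/mL in TBST for 1 h at 4 C; score combines spot fluorescence with its signal to noise ratio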
# [2] = modulators of HCV replicon luciferase signal, primary screen, HCV replication inhibitor project, Huh7 cells, luciferase reporter (AID 1109); details: 48 h, higher = more signal;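 also: huh7 hepatoma cells harbouring a luciferase neomycin HCV replicon reporter; luciferase luminescence as measure of HCV replicon replication; test concentration not given here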
# [3] = target: Left-right determination factor 2 (Homo sapiens) (UniProt O00292); assay: LEFTY2 binders on small-molecule microarrays, primary screen, biochemical, small-molecule microarray, 635 nm fluorescence scan (AID 1110); details: LEFTY2 binding, higher = more signal
# [4] = target: Calmodulin-1 (Homo sapiens) (UniProt P0DP23); assay: CALM1 binders on microarrays, EGTA buffer, profiling panel, biochemical, small-molecule microarray, Cy5-labelled CALM1 (AID 1111); details: Cy5-CALM1 binding fluorescence, higher = more signal;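 also: labelled calmodulin applied in Tris saline Tween buffer holding calcium plus EGTA and DTT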
# [5] = target: Calmodulin-1 (Homo sapiens) (UniProt P0DP23); assay: calcium-bound CALM1 binders on microarrays, profiling panel, artefact control for SMM control-protein annotation, biochemical, small-molecule microarray, Cy5-labelled CALM1, plus calcium (AID 1112); details: Cy5-CALM1 binding fluorescence, higher = more signal;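 also: score merges spot fluorescence with signal to noise from triplicate slides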
# [6] = small-molecule microarray binders of probe aWnt5a, primary screen, biochemical, biotinylated probe, 635/667 nm fluorescence (AID 1113); details: higher = more signal;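 also: score merges 667 nm fluorescence intensity with signal-to-noise per printed feature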
# [7] = small-molecule microarray binders of probe aShh, primary screen, biochemical, biotinylated probe, 635/667 nm fluorescence (AID 1114); details: higher = more signal;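 also: probe is biotin-labelled aShh protein from a stem cell growth factor screen; measures binding of labelled protein to compounds printed on the slide; score merges feature fluorescence at 667 nm with signal-to-noise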
# [8] = small-molecule microarray binders of probe aNog, primary screen, biochemical, biotinylated probe, 635/667 nm fluorescence (AID 1115); details: higher = more signal;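 also: probe is biotinylated aNog protein used at 0.15 µg/mL for 1 h at 4 C; z-score combines 667 nm fluorescence of each spot with its signal to noise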
# [9] = target: Torsin-1A-interacting protein 1 (Homo sapiens) (UniProt Q5JTV8); assay: LAP1 binders from COS7 cell lysate, primary screen, small-molecule microarray, 635/667 nm fluorescence (AID 1116); details: COS7-hLAP1 lysate binding, 635 nm fluorescence, higher = more signal
# [10] = target: Alpha-bungarotoxin (Bungarus multicinctus) (UniProt P60615); assay: alpha-bungarotoxin binders on microarray, profiling panel, artefact control for SMM control protein annotation, biochemical, small-molecule microarray, Alexa647 label, 635/667 nm fluorescence (AID 1117); details: alpha-BTX-A647 binding fluorescence, higher = more signal
# Albumin (Bos taurus) = Albumin (Bos taurus) (UniProt P02769); assay: bovine serum albumin binders on microarray, profiling panel, artefact control for SMM control protein annotation, biochemical, small-molecule microarray, Alexa647 label, 635/667 nm fluorescence (AID 1118); details: BSA-A647 binding, fluorescence 635 nm, higher = more signal;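 also: score merges 667 nm emission intensity and signal-to-noise per printed compound spot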
# [11] = small-molecule microarray binders of probe aXIP, primary screen, biochemical, NeuroSMM set, 635/667 nm fluorescence (AID 1119); details: higher = more signal, called active from +8 up or from −8 down;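 also: probe is the protein aXip251-270 applied at 1 µg/mL to compound-printed slides; binding of probe to printed compounds measured as 667 nm fluorescence plus signal to noise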
# [12] = small-molecule binders of probe aNOTCH3, primary screen, biochemical, small-molecule microarray, 635/667 nm fluorescence (AID 1120); details: higher = more signal;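 also: probe is a biotin-tagged antibody raised against NOTCH3 rather than NOTCH3 protein; score merges spot fluorescence near 667 nm with spot signal to noise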
# [13] = small-molecule binders of probe aNOTCH2, primary screen, biochemical, small-molecule microarray, 635/667 nm fluorescence (AID 1121); details: higher = more signal;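 also: score merges feature fluorescence read at 667 nm with its signal to noise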
# [14] = target: Carbonic anhydrase 2 (Homo sapiens) (UniProt P00918); assay: CAII small-molecule binders, profiling panel, biochemical, small-molecule microarray, Alexa647-labelled CAII (AID 1122); details: CAII-A647 binding fluorescence, higher = more signal
# [15] = COS7 lysate on small-molecule microarray, probe aHis, 635 nm (AID 1123); details: COS7 cell lysate, fluorescence, higher = more signal;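 also: z-score combines 667nm fluorescence intensity with signal-to-noise per printed compound spot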
# [16] = compound binding in COS7 lysate, probe aLAP1, primary screen, cell lysate, small-molecule microarray (AID 1124); details: probe aLAP1, fluorescence, higher = more signal;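 also: lysate comes from COS7 cells expressing LAP1 and is applied at 0.3 µg/mL; score merges spot fluorescence near 667 nm with signal-to-noise over triplicate slides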
# Sam68 (KHDRBS1) = assay: Sam68 small-molecule binders, primary screen, biochemical, small-molecule microarray, 635 nm fluorescence (AID 1125); details: small-molecule microarray binding, higher = more signal;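 also: score merges 667 nm channel intensity with signal to noise over triplicate slides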
# [17] = system: Chordin-like protein 2 (CHRDL2); assay: CHRDL2 small-molecule binders, primary screen, biochemical, small-molecule microarray, 635 nm fluorescence (AID 1126); details: small-molecule microarray binding, fluorescence 635 nm; higher = more signal;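 also: printed compound slides probed with Chrdl2 protein at 4 µg/mL for 1 h at 4 C; score merges 667 nm emission intensity with signal to noise over three replicate slides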
# [18] = target: Concanavalin-A (Canavalia ensiformis) (UniProt P02866); assay: ConA small-molecule binders, primary screen, artefact control for SMM control protein annotation, biochemical, small-molecule microarray, Alexa647 label, 635 nm (AID 1127); details: ConA-A647 binding fluorescence, higher = more signal;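 also: z combines 667 nm emission intensity with signal-to-noise across three replicate slides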
# Concanavalin-A (Canavalia ensiformis), sequence (P02866 whole entry, looked up): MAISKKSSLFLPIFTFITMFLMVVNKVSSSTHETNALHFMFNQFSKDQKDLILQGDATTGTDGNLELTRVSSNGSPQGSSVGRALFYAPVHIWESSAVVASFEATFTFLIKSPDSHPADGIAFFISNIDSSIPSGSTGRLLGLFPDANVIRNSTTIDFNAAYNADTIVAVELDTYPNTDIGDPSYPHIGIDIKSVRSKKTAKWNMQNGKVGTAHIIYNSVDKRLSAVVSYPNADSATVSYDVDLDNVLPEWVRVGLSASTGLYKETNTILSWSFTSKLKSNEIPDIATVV
# Alpha-bungarotoxin (Bungarus multicinctus), sequence (P60615 whole entry, looked up): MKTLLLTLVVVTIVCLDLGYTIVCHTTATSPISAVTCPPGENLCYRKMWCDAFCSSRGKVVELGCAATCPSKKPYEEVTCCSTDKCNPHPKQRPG
# Left-right determination factor 2 (Homo sapiens), sequence (O00292 whole entry, looked up): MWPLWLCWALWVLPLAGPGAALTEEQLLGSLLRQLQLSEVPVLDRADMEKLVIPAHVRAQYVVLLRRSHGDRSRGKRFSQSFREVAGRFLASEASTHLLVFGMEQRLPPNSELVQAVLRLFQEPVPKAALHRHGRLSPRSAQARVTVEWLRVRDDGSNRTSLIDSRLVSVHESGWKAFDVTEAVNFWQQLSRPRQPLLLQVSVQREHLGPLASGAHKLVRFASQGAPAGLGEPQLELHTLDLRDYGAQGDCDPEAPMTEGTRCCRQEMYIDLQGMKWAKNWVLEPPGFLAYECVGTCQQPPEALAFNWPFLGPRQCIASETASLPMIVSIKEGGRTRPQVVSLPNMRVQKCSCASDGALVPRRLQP
# Torsin-1A-interacting protein 1 (Homo sapiens), sequence (Q5JTV8 whole entry, looked up): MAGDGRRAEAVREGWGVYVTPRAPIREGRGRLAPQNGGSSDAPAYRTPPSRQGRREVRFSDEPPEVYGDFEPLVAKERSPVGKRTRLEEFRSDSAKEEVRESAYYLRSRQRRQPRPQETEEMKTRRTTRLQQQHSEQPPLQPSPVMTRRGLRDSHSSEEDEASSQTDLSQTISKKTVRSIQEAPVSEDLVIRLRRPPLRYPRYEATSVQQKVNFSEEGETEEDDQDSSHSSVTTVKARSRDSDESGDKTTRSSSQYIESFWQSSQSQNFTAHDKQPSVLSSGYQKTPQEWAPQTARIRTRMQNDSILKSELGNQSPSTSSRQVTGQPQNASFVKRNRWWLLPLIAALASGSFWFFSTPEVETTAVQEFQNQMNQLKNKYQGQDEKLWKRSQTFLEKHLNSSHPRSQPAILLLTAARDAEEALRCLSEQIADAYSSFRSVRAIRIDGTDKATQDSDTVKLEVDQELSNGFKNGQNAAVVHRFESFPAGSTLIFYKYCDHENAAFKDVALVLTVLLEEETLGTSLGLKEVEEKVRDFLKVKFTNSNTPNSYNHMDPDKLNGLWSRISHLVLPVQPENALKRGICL
# Albumin (Bos taurus), sequence (P02769 whole entry, looked up): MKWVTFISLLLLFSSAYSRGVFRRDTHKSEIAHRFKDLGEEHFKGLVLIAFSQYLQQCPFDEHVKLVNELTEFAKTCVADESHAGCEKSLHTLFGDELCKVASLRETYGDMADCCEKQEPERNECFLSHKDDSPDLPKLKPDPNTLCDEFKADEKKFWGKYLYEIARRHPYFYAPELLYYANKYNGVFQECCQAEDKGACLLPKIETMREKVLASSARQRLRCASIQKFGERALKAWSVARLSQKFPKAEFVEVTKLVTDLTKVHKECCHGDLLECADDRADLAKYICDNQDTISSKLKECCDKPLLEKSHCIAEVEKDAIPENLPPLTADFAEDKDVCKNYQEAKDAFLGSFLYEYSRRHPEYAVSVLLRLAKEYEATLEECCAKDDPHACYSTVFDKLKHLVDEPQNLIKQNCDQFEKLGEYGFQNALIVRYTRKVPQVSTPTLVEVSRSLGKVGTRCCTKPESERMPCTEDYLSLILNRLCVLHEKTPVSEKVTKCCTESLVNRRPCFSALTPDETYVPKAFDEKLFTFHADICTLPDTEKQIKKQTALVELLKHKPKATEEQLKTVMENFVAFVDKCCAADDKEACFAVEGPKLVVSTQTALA
Compound,composite z-score [1],z-score [2],composite z-score [3],composite z-score [4],composite z-score [5],composite z-score [6],composite z-score [7],composite z-score [8],composite z-score [9],composite z-score [10],composite z-score (Albumin (Bos taurus)),composite Z-score [11],composite z-score [12],composite z-score [13],composite z-score [14],composite z-score [15],composite z-score [16],composite z-score (Sam68 (KHDRBS1)),composite z-score [17],composite z-score [18]
CCN(CC)c1ccc(N2CC=CC34O[C@@H]5C=CCCOC(=O)C5[C@H]3C(=O)N(CCCO)[C@@H]4C2=O)cc1 (stereo not given in full),-0.591,0.0997,0.0606,-0.409,-0.977,-0.176,-0.294,-0.288,-0.273,-1.17,-0.87,-0.0662 (inactive),-0.0387,-0.102,-0.177,-0.291,-0.332,-0.876,-0.218,-2.31
O=C1C[C@@](C(=O)O)(c2ccc([N+](=O)[O-])cc2)[C@@H](c2ccc(CO)cc2I)N1CC12CC3CC(CC(C3)C1)C2,0.997,-3.31,-0.44,1.67,0.889,0.0206,0.0434,0.108,0.817,2.3,0.776,0.235 (inactive),-0.132,0.0808,0.64,1.63,0.945,0.993,-1.42,1.09
CCCC[C@@H]1C[C@H]1[C@@H](NC(=O)c1ccco1)c1ccccc1,-1.35,-2.26,-2.75,-0.352,0.479,-0.258,0.108,-0.218,-1.63,-0.703,0.277,-0.264 (inactive),-0.25,-0.193,-0.504,-0.185,-0.697,-0.555,-1.41,-0.945
CC(C)(C)OC(=O)CC[C@]1(C(=O)NCC(O)CO)N=C(c2ccc(OCCCO)cc2)O[C@H]1c1ccccc1CN=[N+]=[N-] (stereo not given in full),0.29,1.15,-0.167,2.52,0.909,0.25,0.541,-0.524,3.82,2.42,0.906,1.27 (inactive),0.883,0.382,0.747,2.82,1.58,1.16,0.0916,1
COCCOC(=O)N1C(=O)[C@@]2(c3cc(C#CCC(C(=O)OC)C(=O)OC)ccc31)[C@H](c1ccc(OCCO)cc1)N1[C@H](c3ccccc3)[C@H](c3ccccc3)OC(=O)[C@H]1[C@@H]2C(=O)NC[C@H](O)c1ccccc1,0.958,-1.71,0.59,1.09,-0.518,-0.17,-0.291,-0.202,0.402,1.18,0.599,-0.33 (inactive),0.272,-0.132,0.563,2.42,0.41,1.32,0.45,1.01
C=C(/C(=C/C[C@@H](OC(=O)c1ccncc1)c1ccc(CO)o1)c1cc(C(=O)OC)ccc1OC)C(C)C,0.838,-2.03,0.512,0.224,-0.0294,-0.063,0.0893,0.107,0.815,0.582,0.83,0.459 (inactive),0.0311,-0.109,0.588,1.13,0.812,1.3,0.737,1.08
COc1ccccc1CN1C(=O)c2ccccc2[C@](Cc2ccccc2I)(C(=O)NCc2ccccc2)[C@@H]1c1ccc(CO)cc1,0.0977,-0.641,-0.703,0.0656,0.556,0.037,-0.264,-0.268,-0.0999,1.05,0.717,0.265 (inactive),-0.0682,-0.0211,0.345,1.77,0.729,0.505,-0.748,-0.0126
CN1C(=O)C2C(C1=O)C1C=C(c3ccc(CO)cc3)C2C(C2CC2)N1Cc1sc2ccccc2c1Cl (stereo not given),0.946,-1.58,0.545,2.06,0.398,0.0561,0.079,-0.186,2.06,2.87,0.947,-0.0285 (inactive),0.248,0.114,0.661,2.59,0.74,1.3,-0.124,1.21
Cc1ccc(F)cc1S(=O)(=O)N[C@@H]1CCN(Cc2ccc(C(F)(F)F)cc2)C1,-0.237,-2.01,-0.0209,-1.3,-0.904,-0.152,0.0723,-0.311,-0.0249,-0.536,-0.973,0.512 (inactive),-0.159,-0.173,-0.171,0.0774,0.242,0.144,0.509,-0.628
O=C(NCc1ccccc1)[C@@H]1c2ccccc2C(=O)N(Cc2cc(F)cc(C(F)(F)F)c2)[C@H]1c1ccc(CO)cc1,1.44,-0.132,-0.244,-0.174,-0.707,-0.096,0.163,-0.339,1.15,0.258,0.491,0.318 (inactive),-0.0477,-0.124,0.589,1.67,0.662,1.27,0.161,0.769
CC(c1ccccc1)C(O)C1C=CC2C(=O)N(Cc3ccccc3)C(=O)C2N1n1cnnc1 (stereo not given),1.12,-0.562,0.202,-0.133,0.13,0.0657,0.297,0.49,0.0111,0.512,0.405,0.171 (inactive),0.178,-0.046,0.415,1.06,-0.0771,0.669,-0.226,0.851
O=c1cccc(-c2ccccc2)o1,-0.815,-0.144,-0.491,-0.604,-0.108,-0.0863,0.0141,-0.295,-0.0971,-0.0278,0.66,2.27 (inactive),-0.0933,-0.0974,0.51,-0.295,-0.0258,-1.1,0.223,-0.234
COc1ccc([Si](C)(C)[C@H]2[C@H](CC(=O)N3Cc4ccccc4C[C@H]3CO)O[C@@]3(C(=O)N(Cc4cccc(I)c4)c4ccccc43)[C@@H]2C)cc1,0.276,-3.8,0.947,-0.551,1.49,-0.124,0.0815,-0.1,0.225,-0.0241,-0.481,0.58 (inactive),-0.0947,-0.125,0.784,-0.0845,-0.361,0.418,1.54,0.891
NC(=O)[C@@]1(CCS(=O)(=O)c2ccccc2)N=C(c2ccc(OCCCO)cc2)O[C@H]1c1ccccc1,1.49,-2.05,-0.38,1.37,0.699,0.0845,0.396,1.28,1.89,1.42,0.737,-0.0775 (inactive),0.0793,-0.0531,0.801,2.86,0.821,1.2,-1.12,1.14
Cc1ccc(S[C@]2(C(=O)NCC(F)(F)F)CC(=O)N(C3Cc4ccccc4C3)[C@@H]2c2ccc(CO)cc2I)cc1,-0.263,-1.55,-1.56,-0.0026,0.994,-0.184,-0.197,2.14,0.265,0.918,0.0944,0.325 (inactive),-0.207,-0.156,0.629,0.403,-0.245,-0.292,-1.18,-1.71
O[C@@H](Cc1ccccc1)[C@@H](/C=C/c1ccccc1)NCc1ccccc1Br,-1.16,-1.38,-1.56,-0.793,-0.43,-0.109,-0.17,-0.445,-0.962,-0.869,-0.786,-0.577 (inactive),-0.358,-0.192,-0.53,0.0935,-0.329,-0.815,-0.77,-1.05
[N-]=[N+]=NCc1ccccc1[C@H]1OC(c2ccc(OCCCO)cc2)=N[C@@]1(Cc1ccccc1)C(=O)O,1.38,-2.64,0.115,1.46,0.484,0.0079,0.199,-0.204,0.875,0.96,0.179,-0.365 (inactive),0.102,-0.106,0.63,1.05,-0.289,1.13,-0.469,1.11
C=C[C@H](C)[C@H](OC(=O)Nc1ccc(OC)cc1)c1ccc(O)c2ccccc12,-0.942,-3.3,-0.654,-1.38,-0.881,-0.129,-0.0709,-0.0691,0.041,-0.596,0.171,0.741 (inactive),-0.185,-0.193,0.696,0.702,0.513,-0.07,0.396,-0.503
Cc1cc(C)c(C(O)C2C=CC3C(=O)NC(=O)C3N2Nc2ccccn2)c(C)c1 (stereo not given),1.22,0.544,-0.318,0.62,0.153,-0.0596,0.0469,1.63,0.849,0.0525,0.63,-0.0521 (inactive),0.148,0.139,0.422,1.09,0.751,0.785,-0.907,0.049
C=CCCN(CC#C[C@H]1Oc2ccccc2S(=O)(=O)N2CCC[C@@H]12)S(=O)(=O)c1ccc(C)cc1,0.328,-1.92,0.148,-0.498,-0.863,-0.0125,0.0048,-0.183,0.631,-0.189,0.0985,0.671 (inactive),0.0311,-0.102,0.208,0.273,0.758,0.215,0.607,-0.464
O=C1C[C@@](C(=O)O)(c2ccc([N+](=O)[O-])cc2)[C@@H](c2ccc(CO)cc2I)N1C1CCCCC1,-0.549,-1.32,-0.27,1.6,0.734,0.0194,-0.299,-0.103,-0.126,1.28,0.909,0.477 (inactive),0.18,-0.0397,0.673,1.95,-0.405,0.765,-0.422,1.15
